Reference: PubChem BioAssay (Tox21)
Where “and” joins values, the source holds several entries; their conditions need not be identical. Equal entries are not always repeated. Records with an inconclusive call do not appear. More than one record can exist for a structure, and the calls need not agree. Calls of active or inactive are those of the source. Unless noted, calls come from the whole dose curve; as a rule, active = well fitted curve in the direction sought with a large enough effect in the repeat runs; inconclusive = weak or mixed curves; inactive = no such curve, though single readings can be large; an effect the other way counts as inactive or inconclusive.

Columns and labels:
[1] = qHTS RealTime-Glo MT Cell Viability Assay in HEK293 cells - 0 hour (AID 1224880); note: top concentration of the series differs between compounds; nearly all actives have a fitted effect of over 45% in size
Outline: (§1)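 Nonlytic bioluminescent viability monitoring. HEK293 at 600 cells/well with reagent; 5 h settle; compound transfer by pintool; plates held at 37 C and read at set time points.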

[2] = A CellTox Green Cytotoxicity Assay to monitor cytotoxicity in HEK293 cells - 32 hour (AID 1224881); note: nearly all actives have a fitted effect of over 40% in size
Outline: (§2)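 Cytotoxicity was tracked continuously in HEK293 cells by a DNA-binding dye excluded from viable cells. Compounds were transferred in DMSO 5 h after seeding; fluorescence was recorded at intervals up to 40 h.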

[3] = A CellTox Green Cytotoxicity Assay to monitor cytotoxicity in HepG2 cells - 0 hour (AID 1224882); note: nearly all actives have a fitted effect of over 35% in size
Outline: (§3)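 Real-time, homogeneous cytotoxicity readout: dead-cell DNA staining by CellTox Green in HepG2 monolayers, fluorescence measured at timed intervals up to 40 h of continuous compound exposure.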

[4] = A CellTox Green Cytotoxicity Assay to monitor cytotoxicity in HepG2 cells - 32 hour (AID 1224883); note: nearly all actives have a fitted effect of over 50% in size
Outline: as §3

[5] = A CellTox Green Cytotoxicity Assay to monitor cytotoxicity in HEK293 cells - 8 hour (AID 1224884); note: nearly all actives have a fitted effect of over 35% in size
Outline: as §2

[6] = qHTS RealTime-Glo MT Cell Viability Assay in HepG2 cells - 16 hour (AID 1224885); note: nearly all actives have a fitted effect of over 50% in size
Outline: (§4)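 Cells + NanoLuc/prosubstrate dispensed (600 cells/well) → 5 h at 37 C/5% CO2 → compounds in DMSO transferred → 40 h incubation at 37 C, luminescence read at 0, 8, 16, 24, 32, 40 h.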

[7] = qHTS RealTime-Glo MT Cell Viability Assay in HEK293 cells - 24 hour (AID 1224886); note: top concentration of the series differs between compounds; nearly all actives have a fitted effect of over 50% in size
Outline: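 Tox21 10K qHTS, HEK293, 600 cells/well, RealTime-Glo reagent co-dispensed with cells; 5 h preincubation, compound by pintool, 37 C, luminescence at 0–40 h.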

[8] = qHTS RealTime-Glo MT Cell Viability Assay in HEK293 cells - 8 hour (AID 1224887); note: top concentration of the series differs between compounds; nearly all actives have a fitted effect of over 50% in size
Outline: as §1

[9] = A CellTox Green Cytotoxicity Assay to monitor cytotoxicity in HEK293 cells - 16 hour (AID 1224888); note: nearly all actives have a fitted effect of over 35% in size
Outline: as §2

[10] = qHTS RealTime-Glo MT Cell Viability Assay in HepG2 cells - 0 hour (AID 1224889); note: nearly all actives have a fitted effect of over 50% in size
Outline: as §4

[11] = A CellTox Green Cytotoxicity Assay to monitor cytotoxicity in HepG2 cells - 8 hour (AID 1224890); note: nearly all actives have a fitted effect of over 45% in size
Outline: as §3

[12] = qHTS assay to identify small molecule antagonists of the estrogen receptor alpha (ER-alpha) signaling pathway using the BG1 cell line in the presence of 0.1 nM 17-beta-estradiol - cell viability counter screen (AID 1259241); note: nearly all actives have a fitted effect of over 40% in size
Outline: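 Viability in VM7Luc4E2 cells after 22 hr compound exposure under 0.1 nM 17beta-estradiol stimulation, by CellTiter-Fluor.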

[13] = qHTS assay to identify small molecule antagonists of the androgen receptor (AR) signaling pathway using the MDA cell line in the presence of 0.5 nM R1881 - cell viability counter screen (AID 1259242); note: nearly all actives have a fitted effect of over 45% in size
Outline: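 Cytotoxicity toward MDA-kb2 cells is measured by CellTiter-Fluor live-cell protease fluorescence after 16 hr compound exposure at 37C in the presence of 0.5 nM R1881 stimulator.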

[14] = biological target: Estrogen receptor (Homo sapiens) (UniProt P03372); experiment: qHTS assay to identify small molecule antagonists of the estrogen receptor alpha (ER-alpha) signaling pathway using the BG1 cell line in the presence of 0.1 nM 17-beta-estradiol (AID 1259244); note: nearly all actives have a fitted effect of over 50% in size; note: potency is the fitted concentration of half-maximal effect
Outline: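 After 5 days in hormone-depleted medium (charcoal-stripped serum, no phenol red), VM7Luc4E2 cells were seeded, incubated 24 h, then co-treated with compound and 0.1 nM (final) estradiol for 22 h before luminescence detection.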

[15] = qHTS assay to identify small molecule phospholipidosis (PLD) inducers (AID 1259344; active = well fitted curve in the direction sought with a large enough effect; an effect the other way counts as inactive or inconclusive)
Outline: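 HepG2 cells, 900/well, treated with compound plus LipidTOX Red for 24 h at 37 C; amiodarone positive and DMSO negative controls. Fixed with paraformaldehyde/Hoechst, then high-content imaging scored LipidTOX pit count and integrated intensity per well and per cell.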

[16] = qHTS assay to identify small molecule HDAC inhibitors (AID 1259364); note: nearly all actives have a fitted effect of over 45% in size; note: potency is the fitted concentration of half-maximal effect
Outline: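 Homogeneous cell-based luminescent assay of endogenous class I/II HDAC activity; HCT-116 cells, 2 h compound exposure, 30 min HDAC-Glo development at RT.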

[17] = qHTS assay to identify small molecule HDAC inhibitors - cell viability counter screen (AID 1259365)
Outline: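 Cytotoxicity was gauged in wild-type HCT-116 cells after a brief 2hr treatment with DMSO-dissolved compounds at 37C and 5% CO2, using CellTiter-Glo luminescence developed for 30min at room temperature.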

[18] = qHTS assay to identify small molecule agonists of the sonic hedgehog signaling (Shh) pathway - cell viability counter screen (AID 1259366); note: nearly all actives have a fitted effect of over 50% in size
Outline: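 Stable Gli1-Luc NIH/3T3 clone, 2,000 cells/well. Compound exposure 24hr at 37C. Read-out: CellTiter-Fluor fluorescence.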

[19] = qHTS assay to identify small molecule antagonists of the sonic hedgehog signaling (Shh) pathway - cell viability counter screen (AID 1259367); note: nearly all actives have a fitted effect of over 55% in size
Outline: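 NIH/3T3-derived Gli1-Luc reporter cells, 2,000/well, plated 4 hr before compound addition, then stimulated with conditioned medium for 24 hr at 37C. Viability measured in the same wells by CellTiter-Fluor fluorescence, reagent added at 23 hr for 1 hr.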

Measured: Potency

Estrogen receptor (Homo sapiens), sequence (P03372 whole entry, looked up): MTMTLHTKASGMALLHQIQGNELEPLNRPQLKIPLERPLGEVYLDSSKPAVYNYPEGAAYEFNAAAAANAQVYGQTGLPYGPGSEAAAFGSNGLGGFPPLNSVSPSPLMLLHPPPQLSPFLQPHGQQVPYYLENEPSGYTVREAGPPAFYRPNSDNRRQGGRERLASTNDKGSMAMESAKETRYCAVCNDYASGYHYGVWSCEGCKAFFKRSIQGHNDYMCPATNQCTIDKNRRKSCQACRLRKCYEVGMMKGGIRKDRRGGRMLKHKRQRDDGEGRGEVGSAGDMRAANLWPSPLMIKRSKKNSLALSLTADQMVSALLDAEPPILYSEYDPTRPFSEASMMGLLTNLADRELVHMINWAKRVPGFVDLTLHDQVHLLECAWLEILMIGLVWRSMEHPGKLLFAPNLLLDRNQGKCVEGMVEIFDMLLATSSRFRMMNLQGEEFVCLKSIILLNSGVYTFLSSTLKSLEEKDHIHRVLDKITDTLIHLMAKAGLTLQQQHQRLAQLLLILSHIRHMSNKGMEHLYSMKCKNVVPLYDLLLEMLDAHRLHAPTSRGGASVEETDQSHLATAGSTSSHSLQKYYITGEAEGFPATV

CNCC(O)c1ccc(O)cc1 (centres undefined)
inactive: all assays above

N#CN=C(N)N
not listed: [4] | [15]
inactive: all other assays above

CCNc1nc(Cl)nc(NC(C)C)n1
not listed: [4] | [15]
inactive: all other assays above

CNC(=O)O/N=C/C(C)(C)S(C)=O (centres undefined)
not listed: [4] | [15]
inactive: all other assays above

CN(C)NC(=O)CCC(=O)O
not listed: [4] | [14] | [15]
inactive: all other assays above

Cc1cccc(C)c1N
not listed: [4] | [15]
inactive: all other assays above

O=C/C=C/c1ccccc1
not listed: [4]
inactive: all other assays above

COc1nc(NC(C)C)nc(NC(C)C)n1
not listed: [4] | [15]
inactive: all other assays above

Cc1ccc(O)c(C)c1
not listed: [4] | [15]
inactive: all other assays above

FC(F)(F)c1ccc(Cl)cc1
not listed: [4] | [15]
inactive: all other assays above

Oc1ccc(Cl)cc1
not listed: [4] | [14]
inactive: all other assays above

CNC(=O)Oc1cccc2ccccc12
not listed: [4]
inactive: all other assays above

CCOC(=O)CC(SP(=O)(OC)OC)C(=O)OCC (centres undefined)
not listed: [4] | [14] | [15]
inactive: all other assays above

OCc1ccco1
not listed: [4] | [15]
inactive: all other assays above

CCCOC(=O)c1ccccc1C(=O)OCCC
not listed: [4] | [15]
inactive: all other assays above

Cc1cccc(N)c1C
not listed: [4] | [15]
inactive: all other assays above

Nc1cc(Cl)cc(Cl)c1
not listed: [4] | [14] | [15]
inactive: all other assays above

CN(C)C(=O)Nc1cccc(C(F)(F)F)c1
not listed: [4] | [14] | [15]
inactive: all other assays above

Nc1cccc(Cl)c1
not listed: [4] | [15]
inactive: all other assays above

COP(=S)(OC)SCN1C(=O)c2ccccc2C1=O
not listed: [4] | [14]
inactive: all other assays above

Cc1cccc(N)c1
not listed: [4] | [15]
inactive: all other assays above

Nc1nc(N)nc(NC2CC2)n1
not listed: [4] | [14]
inactive: all other assays above

C=C(C)C(=O)OCC(CC)CCCC (centres undefined)
22.1 µM (active) and inactive: [14]
not listed: [4] | [15]
inactive: all other assays above

CNc1cnn(-c2cccc(C(F)(F)F)c2)c(=O)c1Cl
inactive and 30.6 µM (active): [16]
not listed: [4] | [14] | [15]
inactive: all other assays above

O=C(O)C(Br)Br
not listed: [4] | [15]
inactive: all other assays above

ClCCOCCCl
not listed: [4] | [14] | [15]
inactive: all other assays above

COc1cc(-c2ccc(N)c(OC)c2)ccc1N
inactive and 27.3 µM (active): [16]
not listed: [4] | [14] | [15]
inactive: all other assays above

NNc1ccccc1
not listed: [4] | [14]
inactive: all other assays above

N#Cc1ccccn1
not listed: [4] | [15]
inactive: all other assays above

OCCCCO
not listed: [4] | [14] | [15]
inactive: all other assays above

CSc1nnc(C(C)(C)C)c(=O)n1N
not listed: [4] | [14] | [15]
inactive: all other assays above

CCOP(=S)(OCC)Oc1cc(C)nc(C(C)C)n1
not listed: [4] | [14]
inactive: all other assays above
